Nrf2 block: Nrf2 pathway inhibition; A549 ARE-Fluc reporter, luciferase luminescence, 18-24 h; Potency, µM (series often up to 46 µM), for inactives: top-dose activity change, negative = inhibition, actives largely listed as inhibitors; 360,000 compounds, 2.1% hits; note: potency is the fitted concentration of half-maximal effect; % is set by controls: 0 for no effect and ±100 for the full control effect; nearly all actives have a fitted effect of over 60% in size
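Reporter: ARE-Fluc in A549. Exposure: 18-24 h, 37 °C, 5% CO2, 5% FBS OPTI-MEM. Readouts: fluorescent cytotoxicity (CellTiter-Fluor), then luminescent Nrf2 signal after BugLite.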
ELG1 repair inh: inhibitors of ELG1-dependent DNA repair in HEK293T cells | 330,000 compounds, 2.3% hits | Potency, µM (titrated, usually from 46.1 µM), for the others: at the highest dose activity change, negative = inhibition, most hits filed as inhibitors | AID 504467 | HEK293T ELG1-luciferase reporter, luminescence, 16 h; DNA damage induced by 5-fluorouridine; note: potency is the fitted concentration of half-maximal effect; % is set by controls: 0 for no effect and ±100 for the full control effect; nearly all actives have a fitted effect of over 55% in size
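In this reporter screen, reduction of luminescence relative to DMSO vehicle indicated activity. Compounds and 5-fluorouridine were added together to 2,000 cells per well, incubated for 16 hr at 37 °C, then developed with ONE-Glo.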
Nrf2 activator: activators of Nrf2 (ARE) signaling; AREc32 ARE-luciferase reporter (MCF7-derived line), luminescence, 24 h; 410,000 compounds, 0.31% hits; Potency, µM (titrated, usually from 46.1 µM), without a hit: at the highest dose activation, most hits filed as activators; note: potency is the fitted concentration of half-maximal effect; % of control where 0% means no effect; nearly all actives have a fitted effect of over 65% in size
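For detection, Steady-Glo was added and plates sat 30 min at RT; before that, AREc32_Fluc cells grown overnight in OPTI-MEM/5% FBS had been treated with 23 nL compound for 24 hr at 37 deg C.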
A549 viability: kills or reduces viability of A549 cells in Nrf2 counter-screen; Potency, µM (titrated, usually from 46 µM), inactives show at the highest dose activity change, negative = cytotoxicity, usual class: inhibitors; 390,000 compounds, 0.16% hits; A549 ARE-Fluc cells, CellTiter-Fluor viability, 18-24 h; AID 504648; note: potency is the fitted concentration of half-maximal effect; % is set by controls: 0 for no effect and ±100 for the full control effect
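A549 ARE_Fluc cells in 5% FBS OPTI-MEM were exposed to compounds in concentration-response for 18-24 h at 37 deg C. Viability was read by CellTiter-Fluor fluorescence (Ex 405/Em 525) after 30 min, before the luciferase read.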
mIDH1 inhibitor: blocks human mutant IDH1 R132H enzyme | O75874 | IDH1-R132H enzyme, NADPH consumption, diaphorase/resazurin fluorescence | Potency, µM (top dose mostly 76.6 µM), for inactives: at the highest dose activity change, negative = inhibition, most hits filed as inhibitors | 390,000 compounds, 0.093% hits | AID 602179; note: potency is the fitted concentration of half-maximal effect; % is set by controls: 0 for no effect and ±100 for the full control effect; nearly all actives have a fitted effect of over 65% in size
Target sequence (O75874 whole entry R132H, stated change not applied): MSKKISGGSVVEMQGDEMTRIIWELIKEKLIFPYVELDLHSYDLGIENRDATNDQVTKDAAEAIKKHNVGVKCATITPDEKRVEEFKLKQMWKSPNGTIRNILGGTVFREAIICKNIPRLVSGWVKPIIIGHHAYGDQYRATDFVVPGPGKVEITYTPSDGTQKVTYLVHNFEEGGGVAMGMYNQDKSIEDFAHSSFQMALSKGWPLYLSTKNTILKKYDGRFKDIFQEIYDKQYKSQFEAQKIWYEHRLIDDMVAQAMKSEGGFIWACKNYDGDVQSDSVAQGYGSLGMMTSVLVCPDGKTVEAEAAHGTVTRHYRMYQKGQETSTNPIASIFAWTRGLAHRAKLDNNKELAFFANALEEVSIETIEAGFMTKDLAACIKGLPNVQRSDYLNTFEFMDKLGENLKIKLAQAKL
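IDH1-R132H (0.5 ug/mL dispensed) in pH 7.5 Tris buffer was preincubated 30 min with compound, then given a substrate mix of 0.016 mM NADPH and 2 mM alpha-KG for 80 min at room temperature; remaining NADPH was read by diaphorase/resazurin fluorescence.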
IDH1 autofl: counter-screen for mutant IDH1 inhibitors: fluorescence interference. Resorufin detection reagent fluorescence interference, cell-free. 750 tested, under 10 active. inhibition of signal, % at 51.2 µM. AID 623980. shares compounds with mIDH1 inhibitor;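 note: 0% = wells with normal resorufin and full inhibition = wells lacking resorufin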
WT IDH1 inh: wild-type IDH1 (human) inhibition counterscreen | shares compounds with mIDH1 inhibitor | WT IDH1 enzyme, NADPH diaphorase/resazurin fluorescence | Potency, µM (doses to about 115 µM), for the others: top-dose activity change, negative = inhibition, most hits filed as inhibitors | 750 compounds, 9% hits | AID 623995;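 note: potency is the fitted concentration of half-maximal effect; 0% = full WT IDH1 enzyme control and full inhibition = no enzyme wells; nearly all actives have a fitted effect of over 55% in size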
Target sequence (O75874 whole entry, looked up): as the sequence (O75874 whole entry R132H, stated change not applied) above, with H132R counted along it
mIDH1 confirm: mutant IDH1 (human) inhibition, confirmed. shares compounds with mIDH1 inhibitor. IDH1 R132H enzyme, NADPH diaphorase/resazurin fluorescence. Potency, µM (top dose mostly 76.6 µM), for inactives: at the highest dose activity change, negative = inhibition, usual class: inhibitors. 750 compounds, 83% hits. AID 624002; note: potency is the fitted concentration of half-maximal effect; nearly all actives have a fitted effect of over 50% in size
Active calls of the source: *; [ ] = remark or other dose. A selection: hits, their analogues and other compounds. The true share with any hit is near 3.8%. Calls come from the whole dose curve; as a rule, active = well fitted curve in the direction sought with a large enough effect; inconclusive = small, poorly fitted or top-dose-only effect, or another doubt; inactive = no such curve, though single readings can be large; an effect the other way counts as inactive or inconclusive.

What do the screens show for `O=c1cc(N2CCCCC2)c(-c2ccccc2)nn1Cc1c(Cl)cccc1Cl`?
Nrf2 block: 18.4µM*; ELG1 repair inh: inconclusive; Nrf2 activator: 0.3%; A549 viability: inconclusive; mIDH1 inhibitor: 20.7µM*; IDH1 autofl: 3.8; WT IDH1 inh: 9.1%; mIDH1 confirm: 14.1µM*

Results for Cn1ncc2c(Nc3ccc(Br)cc3)nc(Nc3ccc(Br)cc3)nc21 ?
Nrf2 block: -28.9%; ELG1 repair inh: 23.1µM*; Nrf2 activator: 6.5%; A549 viability: -9.7%; mIDH1 inhibitor: 32.9µM*; IDH1 autofl: -3.6; WT IDH1 inh: 4.3%; mIDH1 confirm: 11.2µM*

How did COc1cccc(N(C(=O)c2csnn2)C(C(=O)NC2CCCC2)c2ccccc2)c1 (stereo not drawn) do in these assays?
Nrf2 block: 0.0%; ELG1 repair inh: inconclusive; Nrf2 activator: 0.1%; A549 viability: -10.3%; mIDH1 inhibitor: inconclusive; IDH1 autofl: 3.7; WT IDH1 inh: -4.1%; mIDH1 confirm: 39.8µM*

What do the screens show for `COc1ccc(CC(=O)NCC(c2cccs2)S(=O)(=O)c2ccc(Cl)cc2)cc1` (stereo not drawn)?
Nrf2 activator: 7.6%; A549 viability: -1.9%; mIDH1 inhibitor: -3.5%

How did O=C(NC1CCCCC1)C(c1ccc(Cl)cc1)N(C(=O)c1cnccn1)c1ccc2c(c1)OCO2 (stereo not drawn) do in these assays?
Nrf2 block: 8.2%; ELG1 repair inh: -8.4%; Nrf2 activator: 0.3%; A549 viability: 3.3%; mIDH1 inhibitor: inconclusive; IDH1 autofl: -7.2; WT IDH1 inh: -10.6%; mIDH1 confirm: inconclusive

Results for CCOc1ccccc1N1CCN(C(=O)c2ccccc2OCc2c(C)noc2C)CC1 ?
Nrf2 block: -11.9%; ELG1 repair inh: -0.5%; Nrf2 activator: 0.1%; A549 viability: 2.7%; mIDH1 inhibitor: 10.8%

Results for CN1CCN(c2ccc(NC(=O)c3ccc(-c4ccc(Br)cc4)o3)cc2)CC1 ?
Nrf2 block: -5.8%; ELG1 repair inh: inconclusive; Nrf2 activator: 10.5%; A549 viability: inconclusive; mIDH1 inhibitor: -5.4%

What do the screens show for `COCCCNC(=O)CSc1nc2nc(C)c(Cc3ccccc3Cl)c(C)n2n1`?
Nrf2 block: 4.6%[9.27 µM]; Nrf2 activator: -0.1%; A549 viability: -10.2%; mIDH1 inhibitor: -7.3%

What do the screens show for `Cc1ccc(C(C(=O)NC2CCCC2)N(C(=O)Cc2cccs2)c2cccc(C)c2C)o1` (stereo not drawn)?
Nrf2 block: inconclusive; ELG1 repair inh: -1.8%; Nrf2 activator: -0.4%; A549 viability: inconclusive; mIDH1 inhibitor: 9.27µM*; IDH1 autofl: 2.4; WT IDH1 inh: 5.3%; mIDH1 confirm: 6.31µM*

What do the screens show for `CCN(C(=O)c1cc2c(C)nc3ccccc3c2o1)c1cc(Cl)ccc1OC`?
Nrf2 block: inconclusive; ELG1 repair inh: 0.0%; Nrf2 activator: 3.7%; A549 viability: -15.8%; mIDH1 inhibitor: 32.9µM*; IDH1 autofl: -5.8; WT IDH1 inh: 4.7%; mIDH1 confirm: 20µM*

How did CCOc1ccc(C(c2c(O)cc(C)n(CCOC)c2=O)N2CCN(c3ccccc3)CC2)cc1 (stereo not drawn) do in these assays?
Nrf2 activator: -0.9%; A549 viability: -3.0%; mIDH1 inhibitor: -0.9%

What do the screens show for `C/C(=N\NC(N)=S)c1cc(-c2ccccc2)c(-c2ccccc2)s1`?
Nrf2 block: -1.3%; ELG1 repair inh: -14.6%; Nrf2 activator: 1.6%; A549 viability: -3.0%; mIDH1 inhibitor: inconclusive; IDH1 autofl: 0.0; WT IDH1 inh: 1.0%; mIDH1 confirm: inconclusive

How did Cc1ccc2nc3c(nc2c1C)C(O)=C3O do in these assays?
Nrf2 block: 0.1%; ELG1 repair inh: inconclusive; Nrf2 activator: 0.3%; A549 viability: -1.7%; mIDH1 inhibitor: inconclusive; IDH1 autofl: -5.8; WT IDH1 inh: 62.8%; mIDH1 confirm: 44.7µM*

Results for Cc1cc(NC(=O)CCC(=O)N(c2cccnc2)C(C(=O)NC2CCCC2)c2ccccc2)no1 (stereo not drawn) ?
Nrf2 block: -4.5%; ELG1 repair inh: -3.1%; Nrf2 activator: -0.5%; A549 viability: -13.9%; mIDH1 inhibitor: inconclusive; IDH1 autofl: 2.6; WT IDH1 inh: 7.2%; mIDH1 confirm: inconclusive

What do the screens show for `CCOc1ccc(OC(=O)c2cn(-c3ccc(C)cc3)c(=O)c3ccccc23)cc1`?
Nrf2 activator: 9.4%; A549 viability: 10.2%; mIDH1 inhibitor: 14.4%

How did O=C(Nc1cc(Sc2ccccn2)cc([N+](=O)[O-])c1)c1ccc(Cl)cc1 do in these assays?
ELG1 repair inh: inconclusive; Nrf2 activator: 3.7%; A549 viability: inconclusive; mIDH1 inhibitor: 2.9%

How did Cn1ncc2c(Nc3cccc(Cl)c3)nc(Nc3cccc(Cl)c3)nc21 do in these assays?
Nrf2 block: inconclusive; ELG1 repair inh: inconclusive; Nrf2 activator: -1.4%; A549 viability: 0.1%; mIDH1 inhibitor: inconclusive; IDH1 autofl: -18.6; WT IDH1 inh: inconclusive; mIDH1 confirm: 5.62µM*

Results for COc1ccc(C)cc1-n1c(-c2ccc(Cl)cc2)cc2c1CC(C)(C)CC2=O ?
Nrf2 block: 17.1%; Nrf2 activator: -0.9%; A549 viability: -4.4%; mIDH1 inhibitor: inconclusive; IDH1 autofl: -0.7; WT IDH1 inh: 0.4%; mIDH1 confirm: 14.1µM*

Results for CCOC(=O)c1ccc(N2C(=O)c3n[nH]c(C)c3C2c2cccc(Br)c2)cc1 (stereo not drawn) ?
Nrf2 block: inconclusive; Nrf2 activator: -6.3%; A549 viability: 6.6%; mIDH1 inhibitor: inconclusive; IDH1 autofl: -7.5; WT IDH1 inh: -1.4%; mIDH1 confirm: 25.1µM*

What do the screens show for `CCN(C(=O)CSc1nc2n[nH]c(C)c2c(=N)n1-c1ccc(Cl)c(C)c1)c1cccc(C)c1`?
Nrf2 block: -21.5%; ELG1 repair inh: inconclusive; Nrf2 activator: 0.6%; A549 viability: -7.8%; mIDH1 inhibitor: 46.5µM*; IDH1 autofl: -0.8; WT IDH1 inh: -11.2%; mIDH1 confirm: 22.4µM*

Results for COc1ccc(N(C(=O)c2snc(C(N)=O)c2N)C(C(=O)NCc2ccccc2)c2ccc(F)cc2)c(OC)c1 (stereo not drawn) ?
Nrf2 block: inconclusive; ELG1 repair inh: inconclusive; Nrf2 activator: 0.7%; A549 viability: -13.8%; mIDH1 inhibitor: -9.9%

Results for CCOC(=O)CSC1=NC(=O)/C(=C/c2ccc(Br)cc2)S1 ?
Nrf2 block: inconclusive; ELG1 repair inh: inconclusive; Nrf2 activator: 25.5%; A549 viability: -7.6%; mIDH1 inhibitor: inconclusive; IDH1 autofl: 1.2; WT IDH1 inh: 70.8µM*; mIDH1 confirm: 35.5µM*

High-throughput results from PubChem BioAssay.
